From PubChem BioAssay
USP30 block – blocks human USP30 ubiquitin-rhodamine cleavage | Q70CQ3 | purified USP30, Ub-rhodamine cleavage fluorescence | inhibition, % at 25 µM | 5.3% of 47,000 active | AID 1645860
USP17 block – blocks human USP17 ubiquitin-rhodamine cleavage; A8MUK1; purified USP17, Ub-rhodamine cleavage fluorescence, 3 h; inhibition, % at 50 µM; 6.5% of 47,000 active
USP10 block – human USP10 deubiquitinase inhibition; Q14694; 1.1% of 47,000 active; purified USP10, Ub-rhodamine fluorescence, 60 min; AID 1645856; inhibition, % at 20 µM
USP7 block – inhibitors of human USP7 deubiquitinase | purified USP7, Ub-rhodamine cleavage fluorescence | 0.3% of 47,000 active | inhibition, % at 20 µM | AID 1645854 | Q93009
USP28 inh – human USP28 deubiquitinase inhibition; Q96RU2; purified USP28, Ub-rhodamine cleavage fluorescence, 30 min; inhibition, % at 25 µM; 3% of 47,000 active; AID 1645857
Target sequence (Q96RU2 whole entry, looked up): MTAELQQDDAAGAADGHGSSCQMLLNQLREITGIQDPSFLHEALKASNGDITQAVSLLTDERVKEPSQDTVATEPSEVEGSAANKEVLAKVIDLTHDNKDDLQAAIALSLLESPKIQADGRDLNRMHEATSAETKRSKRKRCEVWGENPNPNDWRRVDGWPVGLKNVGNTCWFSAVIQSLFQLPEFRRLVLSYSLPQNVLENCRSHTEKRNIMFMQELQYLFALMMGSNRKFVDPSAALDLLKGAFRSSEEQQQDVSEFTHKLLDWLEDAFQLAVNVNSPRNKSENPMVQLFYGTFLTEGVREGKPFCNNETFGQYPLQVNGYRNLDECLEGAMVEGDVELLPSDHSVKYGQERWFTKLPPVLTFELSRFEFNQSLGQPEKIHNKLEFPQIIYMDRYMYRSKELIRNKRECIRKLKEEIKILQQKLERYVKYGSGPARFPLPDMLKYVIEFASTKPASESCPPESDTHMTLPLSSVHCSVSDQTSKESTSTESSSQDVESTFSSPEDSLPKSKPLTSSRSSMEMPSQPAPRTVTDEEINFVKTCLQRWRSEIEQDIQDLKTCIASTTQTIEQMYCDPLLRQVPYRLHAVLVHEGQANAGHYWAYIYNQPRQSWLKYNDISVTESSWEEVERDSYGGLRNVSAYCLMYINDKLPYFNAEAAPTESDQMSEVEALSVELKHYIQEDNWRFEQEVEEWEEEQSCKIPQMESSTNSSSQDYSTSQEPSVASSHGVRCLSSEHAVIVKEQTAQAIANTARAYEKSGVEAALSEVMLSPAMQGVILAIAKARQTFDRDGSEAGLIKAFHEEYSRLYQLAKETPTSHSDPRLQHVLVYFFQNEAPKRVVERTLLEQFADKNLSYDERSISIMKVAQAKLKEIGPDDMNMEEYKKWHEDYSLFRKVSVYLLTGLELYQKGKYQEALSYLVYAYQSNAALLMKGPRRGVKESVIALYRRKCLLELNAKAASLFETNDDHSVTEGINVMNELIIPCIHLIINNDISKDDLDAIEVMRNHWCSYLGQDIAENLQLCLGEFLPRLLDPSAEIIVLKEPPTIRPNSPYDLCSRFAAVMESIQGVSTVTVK
USP8 block – human USP8 deubiquitinase inhibition. purified USP8, Ub-rhodamine cleavage fluorescence, 30 min. AID 1645853. inhibition, % at 20 µM. 4.2% of 47,000 active. P40818
Active calls of the source: *; x = no result given. Compounds with a hit are over-represented: about 13% of the library has one in this group of screens. Rule as the data show it: active = inhibition above about 30%; inactive = the rest.

SMILES | USP30 block | USP17 block | USP10 block | USP7 block | USP28 inh | USP8 block
O=C1COC2(CCN(c3ncc(F)cn3)CC2)CN1Cc1ccccn1 | -172 | -71 | -10 | -10 | -52 | -124
COc1ccc(NC(=O)CN2CCCCCC2)c(OC)c1 | 1 | -1 | -2 | 0 | -2 | -14
Cc1cc(NC(=O)COc2cccc(C(F)(F)F)c2)no1 | 13 | 48* | 2 | 4 | 8 | 24
O=C(CCN1C(=O)c2ccccc2Sc2ncccc21)Nc1cc(F)ccc1F | -109 | 8 | -8 | -2 | -1 | 14
COc1cccc(-n2ccc(=O)c(-c3nc(-c4ccccc4Cl)no3)n2)c1 | 66* | x | 3 | -19 | 41* | 68*
N#Cc1ccc(COc2ncnc3scc(-c4ccccc4)c23)cc1 | 10 | -9 | -4 | -44 | 35* | 10
COc1ccc2nc(NC(=O)CCn3c(-c4ccccc4)cc(C(C)=O)c3C)sc2c1 | 7 | 7 | -2 | 4 | 1 | 6
O=C(Nc1ccc(Cl)cc1)c1cc(-c2ccccn2)n[nH]1 | 13 | 6 | 2 | 8 | 8 | -13
O=C(NCCc1c[nH]c2ccccc12)C(=O)Nc1cccc2ncccc12 | -29 | 42* | -3 | 2 | -5 | 14
COc1ccc(-c2cc(C(=O)NCCc3ccc(S(N)(=O)=O)cc3)c3ccccc3n2)cc1 | -50 | -5 | 29 | 13 | 20 | 53*
Cc1cc(-c2nnc(C3CC3)o2)c(C)n1CC(=O)Nc1ccccc1 | x | 2 | 0 | -1 | x | 4
Cn1c(O)c(C2=Nc3ccccc3SC(c3cccc(O)c3)C2)c(=O)[nH]c1=O (centres undefined) | -27 | 39* | 24 | 2 | 15 | 11
O=C(CN1CCCN(Cc2ccccc2)S1(=O)=O)Nc1ccc(F)cc1 | 33* | 21 | 1 | 5 | 17 | 24
O=C(Nc1ccccc1)N1CCCN(Cc2c(F)cccc2Cl)CC1 | 29 | 6 | 8 | 7 | 10 | 15
CCOc1ccc2c(c1)c(=O)c(C(=O)c1ccc(C)cc1)cn2CC(=O)Nc1ccc(C)c(C)c1 | x | 19 | 66* | 59* | x | 92*
Cn1nc(-c2ccccc2)c2cc(C(=O)N3CCOCC3)sc21 | 12 | 0 | 1 | 2 | 3 | 2
O=C(Nc1ccc(Cl)cc1F)c1cc(=O)[nH]c2ccccc12 | -12 | -5 | 9 | -2 | -9 | -3
Cc1ccc2nc(CN(C)c3ccccc3)cc(=O)n2c1 | -136 | 36* | -7 | -34 | -5 | 74*
Cc1cc(NC(=O)CSc2nnc(CNC(=O)c3ccco3)o2)no1 | -12 | -2 | -4 | -7 | -5 | 0
COc1ccc(CNC(=O)Cn2c(=O)c3c(ncn3C3CCCC3)n(Cc3ccccc3)c2=O)cc1 | -5 | 43* | -7 | -1 | 4 | 28
CN(C)C(=O)CN1C(=O)c2ccccc2C1c1c(-c2ccccc2)[nH]c2ccccc12 (centres undefined) | -18 | 11 | -3 | -9 | 0 | 20
Cc1ccc(CN2Cc3cc4ccc(C)c(C)c4nc3OC2=O)o1 | 29 | 21 | 6 | 4 | 12 | 19
COc1ccc(CCNC(=O)Cn2c(=O)n(CCCC(=O)NC3CCCC3)c(=O)c3cc(Cl)ccc32)cc1OC | 37* | 18 | -1 | -7 | 5 | -13
COc1ccc(CNC(=O)CSc2nnc(Cn3cnc4ccccc43)n2-c2ccccc2Cl)cc1OC | -9 | 4 | -6 | 0 | 6 | 17
COc1ccc(CNC(=O)CN2C(=O)c3ccccc3C2c2c[nH]c3ccccc23)cc1 (centres undefined) | 0 | 6 | -1 | -2 | -7 | -8
SMILES | USP30 block | USP17 block | USP10 block | USP7 block | USP28 inh | USP8 block
CCc1cccc(NC(=O)c2nc3ccccc3n(C)c2=O)c1 | 86* | 58* | -2 | 0 | 48* | 4
CC1[C@@H]2[C@@H](COc3cccnc3)C[C@H](CN1C(=O)c1cccnc1)N2C (some centres undefined) | -41 | -59 | 1 | 1 | -5 | 2
O=C(COc1ccccc1C(=O)Nc1ccccc1)Nc1ccc2[nH]c(=O)[nH]c2c1 | -27 | 38* | -2 | -8 | 0 | -6
CCCn1cc(-c2nc(-c3ccccn3)no2)c(=O)c2cc(F)ccc21 | 1 | 18 | -1 | -1 | 0 | -7
CCOc1ccccc1NC(=O)Cn1c(=O)n(CCCC(=O)NCc2ccc(C)cc2)c(=O)c2sccc21 | 37* | 83* | 56* | 36* | 36* | 47*
O=C(Nc1ncccc1O)C1CC(=O)N(c2ccc3c(c2)OCO3)C1 (centres undefined) | -70 | 14 | -8 | -3 | -5 | 55*
Cc1cc(-c2cnc(N3CCSCC3)nc2-c2ccoc2)on1 | -3 | 7 | 1 | -31 | 41* | -5
O=C(Cc1ccc(NC(=O)N2CCCCc3ccccc32)cc1)NCc1cccnc1 | 0 | -7 | 0 | -4 | -5 | -10
Cc1noc(-c2ccccc2NC(=O)c2ccc(Cl)c(Cl)c2)n1 | 19 | 6 | 6 | 4 | 3 | 10
O=C(Nc1cccc(-c2nc3ncccc3o2)c1)c1cccc(-c2cc3ccccc3oc2=O)c1 | 67* | 68* | 4 | 11 | 69* | 6
COc1ccc(NC(=O)c2ccc(C)cc2)cc1 | 31* | 45* | 5 | 2 | 25 | 0
Cc1nc(SCC(=O)Nc2cccc3ccccc23)c2oc3ccccc3c2n1 | 42* | 31* | 1 | 7 | 25 | 27
O=C(NCCc1ccc(F)cc1)N1C[C@H]2C[C@H]3[C@@](CNS3(=O)=O)(C1)O2 | 20 | 12 | -1 | 6 | 14 | -4
COCC1CN(C(=O)c2cccn2C)Cc2cn(CC3CC3)nc21 (centres undefined) | 17 | 12 | -2 | 0 | 1 | 14
O=C(c1ccc([N+](=O)[O-])cc1)N1CCC(c2nc3c(nnn3Cc3cccc(F)c3)c(=O)[nH]2)CC1 | 21 | -3 | 8 | -17 | 9 | -116
CC(C)Cn1c(=O)c2nscc2n(CC(=O)Nc2ccc(F)cc2F)c1=O | 0 | 16 | -1 | -35 | 8 | 36*
CC(=O)Nc1ccc(Oc2cccnc2)nc1 | -7 | 4 | -2 | -2 | -1 | 6
CCc1ccccc1N(C)C(=O)c1cc2c(=O)n(CC)c3ccccc3n2n1 | 25 | 16 | 3 | 2 | 3 | 0
O=C(Oc1coc(CSc2ncccn2)cc1=O)c1ccccc1Br | -11 | 15 | 3 | -11 | 27 | 36*
CC1(C)O[C@@H](C2CCN(Cc3ccccn3)CC2)C2CC1C[C@H](O)[C@@]2(C)O (some centres undefined) | -86 | -22 | -11 | -2 | -16 | -20
CC1CCCN(C(=O)c2snc3c(=O)n(C(C)C)c(=O)[nH]c23)C1 (centres undefined) | 5 | 3 | 2 | 3 | 6 | 3
Cc1ccccc1C(=O)N1CCC2(CC1)COCCN(Cc1cccnc1)C2 | 8 | -5 | -1 | 20 | -2 | -35
CCc1cccc(C)c1NC(=O)Cn1c(C(C)NC(=O)c2ccc(C)cc2)nc2ccccc21 (centres undefined) | 54* | 61* | 44* | 12 | 40* | 75*
